Hits are enriched below; roughly 2.8% of the tested compounds scored in any of these assays.
PTHR1 agonist: agonists of human PTHR1 parathyroid hormone receptor. Q03431. HEK293 GP2 PTHR1 cells, GloSensor cAMP luminescence, 1 h. 410,000 compounds, 0.075% hits. AID 743266. Potency, µM (highest dose often 115 µM), without a hit: at the top dose activation, actives largely listed as activators; also: potency is read from the fitted curve at half-maximal effect; nearly all actives have a fitted effect of over 55% in size
Target sequence (Q03431 whole entry, looked up): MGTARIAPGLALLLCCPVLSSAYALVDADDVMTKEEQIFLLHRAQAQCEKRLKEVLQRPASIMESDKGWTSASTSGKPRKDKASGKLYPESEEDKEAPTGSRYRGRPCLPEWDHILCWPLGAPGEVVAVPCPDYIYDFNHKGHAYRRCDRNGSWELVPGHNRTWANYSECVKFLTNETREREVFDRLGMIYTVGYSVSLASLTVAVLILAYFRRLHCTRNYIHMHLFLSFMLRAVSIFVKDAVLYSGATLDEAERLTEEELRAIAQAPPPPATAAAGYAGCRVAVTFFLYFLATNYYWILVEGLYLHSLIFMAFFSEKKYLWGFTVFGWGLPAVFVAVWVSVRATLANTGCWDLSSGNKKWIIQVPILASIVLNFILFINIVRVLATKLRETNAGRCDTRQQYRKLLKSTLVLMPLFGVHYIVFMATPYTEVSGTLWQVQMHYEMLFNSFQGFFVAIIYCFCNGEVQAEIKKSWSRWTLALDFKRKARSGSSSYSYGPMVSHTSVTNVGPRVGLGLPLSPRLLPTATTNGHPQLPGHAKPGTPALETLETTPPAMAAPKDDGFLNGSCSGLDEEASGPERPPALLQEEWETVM
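HEK-293-derived GP2 cells expressing PTHR1 and a GloSensor cAMP reporter, 3,000/well, plated overnight, given luciferin plus IBMX (each 0.5 mM as added) for 1 h at 37 °C, then compound for 1 h at 37 °C. Luminescence was read after 15 min at room temperature.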
D3 ag: activates the human D3 dopamine receptor; 410,000 compounds, 0.58% hits; AID 652048; max activation, %; D3R DiscoveRx beta-arrestin cells, luminescence, 90 min; P35462; in the data active = max activation above about 30%; also: 0% is about no effect
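Agonist-mode cell screen: cells plated at 1500/well and incubated overnight at 37 °C, then exposed to library compounds for 90 min at 37 °C. Detection reagent was added for 30–60 min at room temperature, and luminescence was read.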
CBFb RUNX1 block: CBF-beta/RUNX1 interaction disruption | Potency, µM (top dose mostly 59.8 µM), inactives show at the highest dose activity, negative = inhibition, most hits filed as inhibitors | Q01196+Q13951 | AlphaScreen CBFb-His/RUNX1-biotin binding, biochemical | AID 1477 | 230,000 tested, under 10 active; also: % of control where 0% means no effect
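Interaction loss through any mechanism counts as activity. Pre-formed complex of His-CBF-beta and biotin-RUNX1 (30 nM apiece) is incubated with compound 15 min, then with 50 ng nickel and 50 ng streptavidin beads for 90 min before AlphaScreen detection.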
MBNL1 CUG block: inhibitors of human MBNL1 binding to CUG repeat RNA | Q9NR56 | TR-FRET MBNL1-His/biotin-(CUG)12 binding, 665/545 ratio | Potency, µM (series often up to 57.5 µM), for inactives: at the top dose activity change, negative = inhibition, actives largely listed as inhibitors | 280,000 compounds, 0.036% hits | AID 2675; active = well fitted inhibition curve with a large enough effect in the signal ratio, with a control signal flat, not every such curve was filed as active; inconclusive = small, poorly fitted or top-dose-only effect, or effect the other way, or a change in a side signal; inactive = no such curve, though single readings can be large or run the other way; the % refers to the signal ratio; also: potency is read from the fitted curve at half-maximal effect; % is scaled to controls: 0 for no effect and ±100 for the full control effect
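His-tagged MBNL1 binding to biotinylated (CUG)12 RNA was measured by TR-FRET using terbium anti-His antibody (0.055 ng/ul final) and streptavidin-XL665 (5 nM final). Compounds were titrated 92 nM to 58 uM; 60 min at room temperature.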
DRD3 antagonist: blocks the human D3 dopamine receptor | P35462 | D3R cells, DiscoveRx beta-arrestin luminescence, antagonist mode; hits give low values | max response, negative = inhibition, % | 360,000 compounds, 2.5% hits | AID 652054; in the data active = max response below about -50%; inconclusive = no clear call, values can overlap the other calls; also: % is scaled to controls: 0 for no effect and ±100 for the full control effect
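Cells plated overnight at 1500 cells/well, then exposed to library compounds with dopamine controls for 90 minutes at 37 degrees C. DiscoveRx reagent added for 30–60 minutes at room temperature; luminescence read, quantitative HTS format.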
a7 integrin act: integrin-mediated muscular dystrophy alleviation activation | alpha7betagal myoblasts, beta-gal FDG fluorescence, 48 h | Potency, µM (top dose mostly 38.3 µM), for the others: at the highest dose activation, usual class: activators | 350,000 compounds, 0.064% hits;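 also: potency is read from the fitted curve at half-maximal effect; 100% = response of the positive control SU9516; nearly all actives have a fitted effect of over 60% in size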
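alpha7betagal+/- myoblasts (passage 13, 250/well) treated 48 h at 37C with compounds at 1:260 dilution of DMSO stock. Lysed, then beta-galactosidase activity read as FDG fluorescence (ex 480/em 540) after 30 min, with pre-read for autofluorescence.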
* marks the source's active call; other numbers are inactive results; i = inactive; ? = inconclusive; . = no result shown; ! = not active in a repeat; [ ] = dose if it differs, or a comment. Unless noted, calls follow the shape of the dose curve; as a rule, active = well fitted curve in the direction sought with a large enough effect; inconclusive = small, poorly fitted or top-dose-only effect, or another doubt; inactive = no such curve, though single readings can be large; an effect the other way counts as inactive or inconclusive.

SMILES	PTHR1 agonist	D3 ag	CBFb RUNX1 block	MBNL1 CUG block	DRD3 antagonist	a7 integrin act
CS(=O)(=O)c1sc(C#N)c2c1C(=O)CC(c1ccccc1)C2 (stereo not drawn)	-95%	-19	-3%	?	-132*	?
CC(=O)[C@]1(O)Cc2c(O)c3c(c(O)c2[C@@H](O[C@H]2C[C@H](N)[C@H](O)[C@H](C)O2)C1)C(=O)c1c(O)cccc1C3=O	.	-11	-22%	.	.	.
CNc1ccc(Cl)cc1S(=O)(=O)c1ccccc1[N+](=O)[O-]	-88%	3	.	.	43	.
COCCn1c(=N)c(S(=O)(=O)c2ccc(Br)cc2)cc2c(=O)n3ccccc3nc21	-7%	2	.	11%	28	4.5µM*
CCN(CC)S(=O)(=O)c1cccc(NC(=O)COc2ncnc3sccc23)c1	i	-2	-1%	3%	-63*	-28%
COc1ccc(Cn2c(=O)c3[nH]cnc3n(-c3ccccc3C)c2=O)cc1	-7%	24	2%	.	5	-13%
O=C(NC1CC2CCCC(C1)N2C(=O)NC1CCCCC1)c1ccc(F)cc1 (stereo not drawn)	-54%	0	2%	0%	-29	15%
Cc1ccn2c(Nc3ccccc3C)c(-c3ccccn3)nc2c1	i	-20	.	28%	-59*	-24%
O=C(Nc1ccc(Cl)c(Cl)c1)Nc1cc(S(=O)(=O)N2CCOCC2)ccc1N1CCCC1	-12%	-14	-12%	7%	?	-40%
Cc1ccc(-c2nc(CN3CCCCC3)cc(CN3CCCCC3)c2O)cc1	i	-15	-1%	-13%	-55*	-5%
COc1cc2c3nc4n(c(=O)c3n(CC(=O)NCC3CCCO3)c2cc1OC)CCS4 (stereo not drawn)	i	7	.	-6%	8	-20%
CC(CCCN(C)C)C(Cc1ccccc1)c1ccccc1 (stereo not drawn)	i	-9	.	.	-69*	-80%
Cc1sc(NC(=O)C2CC=CCC2C(=O)O)c(C(=O)OC(C)C)c1C (stereo not drawn)	-4%	2	-2%	-3%	-3	0%
COc1ccc(C(=O)Nc2ccc(NC(=O)c3ccccn3)cn2)cc1	-45%	-22	.	6%	-14	-4%
CC(C)C(OC(=O)c1cccc(S(=O)(=O)NCC(F)(F)F)c1)C(=O)NC(N)=O (stereo not drawn)	-75%	-4	-1%	-4%	4	-53%
Oc1ccc(Cl)c2cccnc12	-8%	-17	-4%	.	-59*	-32%
COc1ccc(NC(=S)N(CCCN2CCOCC2)Cc2cn(C)c3ccccc23)cc1	-19%	-8	-8%	-2%	?	10%
COc1ccc(Br)cc1CN1CCCC(C(=O)N2CCCCCC2)C1 (stereo not drawn)	-86%	-17	-3%	1%	?	-35%
COc1ccc(NC(=O)c2cc(-c3ccc(F)cc3OC)n[nH]2)cc1OC	i	-4	.	.	0	.
CNc1cc([N+](=O)[O-])ccc1N/C=C/C(=O)c1ccc2c(c1)OCO2	i	-23	-13%	?	-50*	-6%
O=C(CN1CCN(Cc2ccccc2)CC1)c1c[nH]c2ccccc12	i	-12	9%	-3%	-54*	-25%
COc1ccc(OC)c(-c2cc(C(=O)Nc3ccc(F)cc3F)no2)c1	-35%	-2	-10%	14%	15	-8%
Oc1ccccc1N1CCN(CC(O)COCc2ccccc2Cl)CC1 (stereo not drawn)	-19%	29	-2%	-2%	-53*	16%
CCCCn1nnnc1C(c1ccccc1)N1CCN(C/C=C/c2ccccc2)CC1 (stereo not drawn)	-3%	-15	.	.	-71*	.
Cc1ccc(OCCN2CCN(c3nc(NCc4ccco4)c4ccccc4n3)CC2)cc1	-28%	-26	-5%	-9%	-78*	-47%
CC(CCc1ccccc1)N1CCN(Cc2ccccc2)CC1 (stereo not drawn)	i	-12	4%	-12%	-87*	-16%
CC1(C)Nc2ccc(O)cc2-c2c1ssc2=S	i	1	?	?	0	-46%
